From PubChem
aSyn 5UTR act: Activators via SNCA 5'UTR binding, MLPCN | alpha-synuclein 5'UTR reporter, activators screen | activity score, % (tested at 7.5 µM), hits read low | actives 7.1% (n = 300,000) | AID 1814; in the data active means activity score below about -60%
* hit, by the source's call. These entries were drawn from the full list.

COc1ccc(-c2csc(Nc3cc(C)ccn3)n2)cc1C was read as aSyn 5UTR act -154.8*.
For COc1c(C(=O)NCCSC(C)(C)C)ccc2ccccc12 the results were aSyn 5UTR act -61.7*.
`COc1ccc(NC(=O)c2csc(Cc3ccccc3)n2)cc1` gave aSyn 5UTR act -109.8*.
For CCOC(=O)c1c(C)[nH]c(C(=O)N/N=C\c2ccccc2O)c1C the results were aSyn 5UTR act 86.8.
COC(=O)C(C)N1C(=O)S/C(=C/c2cc(C)n(-c3ccccn3)c2C)C1=O (stereo not given) was read as aSyn 5UTR act -83.0*.
Cc1cc(C)n2nc(C(=O)NNC(=O)c3ccc(Cl)cc3)nc2n1 was read as aSyn 5UTR act -75.7*.
For O=C(Nc1ccc(Br)cn1)c1cccc(-c2cc3ccccc3oc2=O)c1 the results were aSyn 5UTR act -112.3*.
CC(=O)Nc1ccccc1OCC(=O)c1cc(C)n(Cc2cccs2)c1C was read as aSyn 5UTR act -150.1*.
Cc1ccc(SCC(=O)Nc2cccc(C)c2)cc1 was read as aSyn 5UTR act -134.7*.
Screening CCC(=O)NC(c1ccc(OC)cc1)c1cc(Cl)c2cccnc2c1O (stereo not given) returned aSyn 5UTR act 80.7.
Screening CC(c1ccon1)N(C)Cc1cn[nH]c1-c1ccc(-c2ccccc2)cc1 (stereo not given) returned aSyn 5UTR act -135.2*.
Screening COC(=O)c1sccc1NC(=O)COc1ccccc1Cl returned aSyn 5UTR act -132.0*.
For CC1=CC(c2ccccc2)=Nc2ccc(C)cc2N1 the results were aSyn 5UTR act -150.6*.
C=CCOC(=O)c1sc(NC(=O)c2ccco2)nc1C was read as aSyn 5UTR act -167.4*.
`COc1ccc(-c2cc(=O)c3cc(O)ccc3o2)cc1` gave aSyn 5UTR act -121.0*.
`COc1ccc(N=Nc2nc3ccc(Br)cc3n2C)cc1` gave aSyn 5UTR act -112.9*.
`COc1ccc(/C=C/C(=O)Nc2cc(C)nn2-c2nc3ccccc3[nH]2)cc1` gave aSyn 5UTR act -84.9*.
Screening Nc1ccc(C#Cc2c(-c3ccsc3)oc3ccc(N4CCOCC4)cc23)cc1 returned aSyn 5UTR act -167.8*.
Screening Cc1ccc(Nc2nc(Nc3ccc(C)cc3)nc(SC3=NCCS3)n2)cc1 returned aSyn 5UTR act -94.6*.
`Cc1ccnc(Nc2nc(-c3ccc(Cl)cc3)cs2)c1` gave aSyn 5UTR act -163.4*.
`Cc1ccc(-c2cc3c(nn2)-c2ccccc2C3=O)cc1` gave aSyn 5UTR act 86.5.
Screening COc1cc(OC)cc(-c2nc3ccccc3s2)c1 returned aSyn 5UTR act -286.3*.
C=CCN(c1ccccc1OC)S(=O)(=O)c1ccc(Cl)c(C(=O)Nc2ccc(N3CCOCC3)cc2)c1 was read as aSyn 5UTR act 89.2.
For Oc1ccc(N=Nc2ccccc2C(F)(F)F)c2cccnc12 the results were aSyn 5UTR act 71.6.
`CC(C)(C)c1ccc(C(=O)Nc2cccc(-n3cnnn3)c2)cc1` gave aSyn 5UTR act -84.8*.
`Nc1nc(-c2ccccn2)nc(N)c1Cc1ccccc1F` gave aSyn 5UTR act -246.3*.
`O=c1cc(-c2ccc3c(c2)OCO3)oc2ccccc12` gave aSyn 5UTR act -296.7*.
For CS(=O)(=O)Nc1ccc(C2=NN(S(C)(=O)=O)C(c3ccc4c(c3)OCO4)C2)cc1 (stereo not given) the results were aSyn 5UTR act -207.0*.
`O=C(Nc1nc2c(ccc3ccccc32)s1)c1ccco1` gave aSyn 5UTR act -293.2*.
Screening O=C(NCc1ccccn1)Nc1cccc(Cl)c1 returned aSyn 5UTR act -176.5*.
Screening Cc1ccc(C(=O)NC(=S)Nc2ccc3c(c2)OCCO3)c(C)c1 returned aSyn 5UTR act -136.6*.
COc1ccc(C(=O)Nc2nc(-c3cccs3)cs2)cc1 was read as aSyn 5UTR act -91.3*.
For COc1ccc(-c2ccc(C(=O)C3CC3)cc2)cc1 the results were aSyn 5UTR act -107.3*.
For CCOc1cc(C2NN=C(c3ccccc3)S2)ccc1OCc1ccccc1Cl (stereo not given) the results were aSyn 5UTR act -132.2*.
Screening Clc1nccnc1N/N=C/c1ccc(Br)cc1 returned aSyn 5UTR act -106.0*.
O=C(c1cccs1)N1CCn2c1nc1ccccc12 was read as aSyn 5UTR act -117.8*.
Screening CC1CCC(NC(=O)c2ccc(NC(=O)c3ccc(=O)[nH]c3)cc2)CC1 (stereo not given) returned aSyn 5UTR act -67.5*.
For O=C(N/N=C/c1cccs1)c1ccc2ccccc2c1 the results were aSyn 5UTR act -239.8*.
`Brc1c(-c2ccccc2)nc2n1Cc1ccccc1-2` gave aSyn 5UTR act -145.8*.
Screening COc1ccc(/C=N/n2cc(-c3ccccc3)nc2N)cc1 returned aSyn 5UTR act -133.6*.
Screening COC(=O)c1sc(NC(=S)NC(=O)c2cccc(C)c2)nc1C returned aSyn 5UTR act -143.8*.
Screening Cc1cc(-c2nnc(SCC(=O)Nc3ccccn3)o2)no1 returned aSyn 5UTR act -71.9*.
